PubChem BioAssay (NCATS)
Inconclusive results are not listed. Unmarked numbers belong to inactive results. Active and inactive are the calls of the source. The call rests on the fitted dose curve; in most records, active means well fitted inhibition curve with a large enough effect; inconclusive means small, poorly fitted or top-dose-only effect; inactive means flat fitted curve, though single readings scatter.

Molecular target: Calcium and integrin-binding protein 1 (Homo sapiens) (UniProt Q99828)
Sequence (Q99828 whole entry, looked up): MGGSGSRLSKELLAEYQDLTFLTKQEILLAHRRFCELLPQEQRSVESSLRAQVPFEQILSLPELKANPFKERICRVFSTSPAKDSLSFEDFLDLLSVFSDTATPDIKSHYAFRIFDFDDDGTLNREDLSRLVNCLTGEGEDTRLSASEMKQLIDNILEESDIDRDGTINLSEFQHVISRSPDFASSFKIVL
Test: Primary qHTS for Identification of Calcium Integrin Binding Protein 1 (CIB1) Competitor (AID 1508620);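 further: GST tagged CIB1 binding a fluorescein labelled alphaIIb integrin peptide tracer; top concentration of the series differs between compounds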
Conditions: CIB1-GST / FITC-alphaIIb peptide fluorescence polarization; series mostly up to 114 µM; activity change, negative = inhibition: at the top concentration
Summary of the method: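 CIB1-GST (1 uM final) and compound incubated 15 min at room temperature before adding FITC-alphaIIb peptide tracer (100 nM final). Competition for binding read by fluorescence polarization (ex 480, em 540) after another 15 min at room temperature.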
On the % scale 0 is the no-effect control and ±100 the full control effect.

SMILES	activity change, negative = inhibition	Potency
COc1cccc(C2=Nn3c(nnc3-c3ccccc3C)SC2)c1	-13.2%	
Cc1cc(C)nc(NC(=S)N2CCN(c3cc(Cl)c(Cl)cc3Cl)CC2)c1	-8.14%	
CC(=O)NC(C)c1cc(F)c2cccnc2c1O (configuration not stated)	-25%	
Cc1nnc(-c2cnn(C)c2N)n1CCCc1ccncc1	2.64%	
Nc1ccc2c(=O)n3nc(Nc4ccc5c(c4)CCC5)sc3nc2c1	-16.4%	
Fc1ccc(CNc2nc(-c3ccccc3C(F)(F)F)nc3ccccc23)cc1	2.13%	
OCc1ccnc(NC(=S)N2CCN(c3cccc(C(F)(F)F)c3)CC2)c1	-0.577%	
O=C(/C=C/c1ccccc1Br)NCCc1nc2ccccc2[nH]1	-0.875%	
Cc1cc2c(s1)c1c(C)nn(Cc3ccc(F)cc3)c(=O)c1n2C	3.78%	
COc1ccc(C2Nc3ccccc3C(=O)N2Cc2ccncc2)cc1COc1c(C)cc(NC(C)=O)cc1C (configuration not stated)	2.95%	
CC(=O)c1ccccc1-c1ncc(C)c(NCC2CCN(c3cccnc3)CC2)n1	7.27%	
O=C(/C=C/c1c(F)c(F)c(F)c(F)c1F)Nc1cccc([S+](=O)([O-])Nc2ccccc2F)c1	-15%	
FC(F)(F)c1cc(-c2ccc(CNc3nc(C4CCCC4)nc4ccccc34)cc2)ccn1	18.9%	
Oc1ccc(CNc2ccccn2)c2cccnc12	5.13%	
CN(C)C(=O)c1cccc(-c2csc(N3CCC(C(N)=O)CC3)n2)c1	2.55%	
O=C(/C=C/c1ccc2c(c1)OCO2)Nc1cccc([S+](=O)([O-])Nc2ccccc2F)c1		inactive
CC1=C(C(=O)c2ccccc2)C(c2ccccc2Cl)N=C(Nc2nc3ccccc3o2)N1 (configuration not stated)	12.8%	
